Experimental findings from ChEMBL document CHEMBL1157539, “Thousands of chemical starting points for antimalarial lead identification” (Nature, 2010) are described below.

Holding throughout (format): functional
Test [1] concerns Plasmodium falciparum. In words: GSK_TCMDC: Inhibition of Plasmodium falciparum 3D7 in whole red blood cells, using parasite LDH activity as an index of growth. Test compounds present at 2uM.
Test [2] relates to Plasmodium falciparum. The test is described as follows: GSK_TCMDC: Inhibition of Plasmodium falciparum Dd2 in whole red blood cells, using parasite LDH activity as an index of growth. Test compounds present at 2uM.
The subject of a further test is HepG2. In words: GSK_TCMDC: Percent inhibition of human HepG2 cell line. Test compounds present at 10uM.

The structures appear in SMILES notation.

The Inhibition is the relative decrease from the control value, in per cent.

For `Cc1ccc(C(NC(=O)Cc2ccccc2)c2ccc3cccnc3c2O)cc1` (stereo not given), the Inhibition in the test on Plasmodium falciparum [1] is given as 94%; in the test on Plasmodium falciparum [2], 77%; with HepG2, 47%.
For `CCCN(CCC)CC(O)COc1ccccc1C(=O)Nc1ccccc1` (stereo not given), in that order: 92%, 95% and 6%.
In the same order, the values of `Cl.O=C(c1ccc(-c2ccc(Cl)cc2)o1)N1CCc2cc3nccc(N4CCN5CCC[C@H]5C4)c3cc21` are 100%, 86% and 1%.
For `Cc1ccc(-c2nnc(Nc3ccc(CC(N)=O)cc3)c3ccccc23)cc1S(=O)(=O)NCC1CCCO1` (stereo not given), in that order: 83%, 64% and 0%.
Regarding `CCCCC(CC)C(=O)C(NC(=O)[C@H](CSC(c1ccccc1)(c1ccccc1)c1ccccc1)NC(=O)OC(C)(C)C)C(=O)OC` (stereo not given in full), the figures for the Inhibition in the test on Plasmodium falciparum [1], in the test on Plasmodium falciparum [2] and in the test with HepG2 were 88%, 31% and 8%, respectively.
`Cc1cccc2nc(-c3ccc(-c4cccc(NC(=O)C(C)CN(C)C)c4)s3)[nH]c12` (stereo not given): the figures for the Inhibition in the test with Plasmodium falciparum [1], in the test with Plasmodium falciparum [2] and with HepG2 were 92%, 69% and 12%, respectively.
For `Nc1nc(N)c2cc(N(Cc3ccccc3)Cc3ccccc3)ccc2n1`, in that order: 99%, 88% and 69%.
In the same order, the values of `Cc1ccc(C)c2c1[nH]c1ccc(C3=NCCN3)cc12.Cl` are 100%, 0% and 29%.
For `CC(=O)Nc1ccc(Nc2c3ccccc3nc3ccccc23)cc1`, the figures for the Inhibition in the test with Plasmodium falciparum [1], in the test with Plasmodium falciparum [2] and in the test with HepG2 were 89%, 62% and 41%, respectively.
With `O=C(Nc1cccc([N+](=O)[O-])c1)N(Cc1ccc(Cl)c(Cl)c1)C1CCNCC1`, the Inhibition in the test on Plasmodium falciparum [1] is given as 99%; in the test with Plasmodium falciparum [2], 0%; in the test with HepG2, 17%.
For `COc1cccc(Cc2c(C)nc3nc(N)nc(N)c3c2C)c1.Cl`, in that order: 95%, 1% and 65%.
For `CC(OC(=O)c1ccc(C(=O)NCC2CC2)cc1)C(C)(C)C` (stereo not given), in that order: 93%, 86% and 10%.
In the same order, the values of `CN1CCC=C(C(=O)NCC(C)(C)c2nc(-c3ccc(Cl)c(O)c3)c(-c3ccncc3)[nH]2)C1.Cl` are 96%, 96% and 39%.
`Cl.FC(F)(F)c1cc(Nc2ccc(Oc3ccccc3)cc2)c2cc(-c3ccncc3)ccc2n1`: the Inhibition in the test on Plasmodium falciparum [1] is 100%; in the test on Plasmodium falciparum [2], 70%; with HepG2, 0%.
For `N#Cc1cccc(C(=O)Nc2cccc(-c3ccc(C(=O)NCCCN4CCOCC4)cc3)c2)c1`, in that order: 96%, 21% and 21%.
In the same order, the values of `Cc1ccc(-c2ccc(Cl)cc2Oc2cnc(N)nc2N)o1` are 100%, 3% and 15%.
On to `CCOc1c(OC)ccc2c1CCN(CCN1CCC(CNC(=O)c3ccc(-c4ccc(C#N)cc4)cc3)CC1)C2`, for which the figures for the Inhibition in the test on Plasmodium falciparum [1], with Plasmodium falciparum [2] and in the test on HepG2 were 92%, 61% and 45%, respectively.
In the same order, the values of `CCN1CCC(N(Cc2ccc(-c3ccc(C(F)(F)F)cc3)cc2)C(=O)Cn2c(CCc3cccc(F)c3F)cc(=O)c3cn(C)nc32)CC1.O=C(O)C(O)C(O)C(=O)O` are 95%, 87% and 27%.
For `COc1ccc(CNCc2ccc(F)cc2)cc1-c1ccc(S(=O)(=O)NCCN2CCCC2)s1.O=C(O)C(F)(F)F`, in that order: 100%, 65% and 61%.
For `CCCCNC(=N)c1ccc(OCCCCCOc2ccc(C(=N)NCCCC)cc2)cc1.Cl`, in that order: 99%, 99% and 19%.
With `O=C(NCCc1cccc(F)c1)c1ccc(N2CCN(c3ccncc3)CC2)cn1.O=C(O)C(F)(F)F`, the Inhibition turned out to be 94% with Plasmodium falciparum [1], 7% with Plasmodium falciparum [2] and 4% in the test on HepG2.
In the case of `CCN(CC)CCCOC(=O)c1ccc2c(c1)-c1ccc(C(=O)OCCCN(CC)CC)c3cccc-2c13.Cl`, the Inhibition in the test on Plasmodium falciparum [1] is listed as 98%; in the test with Plasmodium falciparum [2], 96%; in the test on HepG2, 22%.
In the same order, the values of `Cc1cc(CNCCCCCCCNCc2cccc([N+](=O)[O-])c2)ccc1O` are 100%, 0% and 6%.
With `CCc1cn2c3c(cc(C(=O)N[C@@H](Cc4ccccc4)[C@H](O)CNC4CCC4)cc13)N(C)S(=O)(=O)CC2`, the Inhibition with Plasmodium falciparum [1] is on record as 98%; in the test with Plasmodium falciparum [2] it was 98%; in the test on HepG2, 0%.
In the case of `Br.CCCC1N=C(N)N=C(N)N1c1ccc(C)c(C)c1` (stereo not given), the results for the Inhibition in the test on Plasmodium falciparum [1], with Plasmodium falciparum [2] and with HepG2 were 95%, 0% and 7%, respectively.
For `CC(C)CN1C(=O)c2ccccc2C(C(=O)Nc2cccc(C#N)c2)C1c1cccs1` (stereo not given), in that order: 100%, 100% and 11%.
For `CN1CCC(Oc2ccc(Nc3nccc(NCC(O)c4ccccc4)n3)cc2Cl)CC1` (stereo not given), in that order: 100%, 99% and 46%.
In the same order, the values of `Cc1nc(-c2ccc(-c3ccc(NC(=O)c4coc5ccc(N6CC(C)NC(C)C6)cc45)cc3)c(C)c2)no1.Cl` (stereo not given) are 100%, 88% and 1%.
For the compound `COc1cccc(OC)c1C(=O)Nc1cccc(-c2nn3ccccc3c2-c2ccnc(Nc3cccc(F)c3)n2)c1`, the Inhibition in the test with Plasmodium falciparum [1] is given as 95%; with Plasmodium falciparum [2], 38%; with HepG2, 3%.
For `Cc1cccc2nc(-c3ccc(-c4cccc(NC(=O)C(C)CN5CCN(C)CC5)c4)cc3)[nH]c12` (stereo not given), in that order: 98%, 51% and 5%.
